Experiment [1] can be described thus: qHTS assay for small molecule agonists of the antioxidant response element (ARE) signaling pathway measured by Nrf2-dependant transcriptional activity (AID 720636; active means well fitted curve in the direction sought with a large enough effect in the repeat runs; an effect the other way counts as inactive or inconclusive;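 further: HepG2 cells with an ARE-driven luciferase reporter; % of control where 0% means no effect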). A digest of the protocol:
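Nrf2-dependent transcription is measured in ARE-luc HepG2 cells: compound is applied for 16 hr at 37 C after a 6 hr attachment period, and luciferase activity is quantified by luminescence using ONE-Glo.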
A general note: qHTS replaces the single test concentration by a dilution series.

Experiment [2] in a line: qHTS assay for small molecule antagonists of the retinoid-related orphan receptor gamma (ROR-gamma) signaling pathway - cell viability counter screen (AID 720652; active means well fitted curve in the direction sought with a large enough effect in the repeat runs; an effect the other way counts as inactive or inconclusive;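 further: compound exposure lasted 16 hr before ATP read; on the % scale 0 is the no-effect control and ±100 the full control effect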). In short, it runs like this:
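Luminescence from CellTiter-Glo after 30 min at room temperature reported cellular ATP as the cytotoxicity measure. Cells were the CHO reporter line with doxycycline-induced ROR-gamma expression, exposed to compound for 16 hr at 37 C.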

A short description of experiment [3]: qHTS assay for small molecule agonists of the antioxidant response element (ARE) signaling pathway measured by Nrf2-dependant transcriptional activity - cell viability counter screen (AID 720653; active means well fitted curve in the direction sought with a large enough effect in the repeat runs; an effect the other way counts as inactive or inconclusive; further: on the % scale 0 is the no-effect control and ±100 the full control effect). Conditions: ARE-bla HepG2 viability, CellTiter-Glo ATP luminescence, 16 h; max response: stronger effect = lower value. In short, it runs like this:
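ARE-bla HepG2 cells treated with compounds for 16 h at 37C; this counter screen measures viability as intracellular ATP by CellTiter-Glo luminescence after 30 min at room temperature.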

A short description of experiment [4]: qHTS Assay for Identifying Gametocytocidal Compounds (AID 743244). Further: potency means the concentration at half of the fitted maximal effect.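 On max response: on the % scale 0 is the no-effect control and ±100 the full control effect; actives lower the fluorescent signal which means gametocytes are killed.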 Conditions: P. falciparum 3D7 stage III-V gametocytes, alamarBlue, 72 h; max response: stronger effect = lower value. In short, it runs like this:
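Stage III-V P. falciparum 3D7 gametocytes, 20,000 per well, were exposed to compounds for 72 h at 37C, 5% CO2. AlamarBlue was then added for 24 h and viability was read as fluorescence at Ex 525/Em 598 nm.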

A short description of experiment [5]: qHTS assay for cell viability of HEK293 cells (AID 743288). Further: on the % scale 0 is the no-effect control and ±100 the full control effect; nearly all actives have a fitted effect of over 50% in size. Conditions: ATP luminescence (CellTiter-Glo), 18 h; max response: stronger effect = lower value. In short, it runs like this:
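Luminescent ATP quantitation served as the viability read-out. Cells (parental HEK293, 2,000/well) received compounds after at least 5 h at 37 C and were exposed for 18 h before a 30 min room-temperature reagent step.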

A short description of experiment [6]: qHTS assay for cell viability of the p53RE-bla HCT-116 cell line (AID 743292). Further: on the % scale 0 is the no-effect control and ±100 the full control effect; nearly all actives have a fitted effect of over 55% in size. In short, it runs like this:
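ATP-based luminescence, 16 h compound exposure at 37 C, p53RE-bla HCT-116 cells at 4,000/well.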

Experiment [7] can be described thus: qHTS profiling of the MIPE4 collection as inhibitors of Plasmodium falciparum (DD2) proliferation (AID 743345; call rule not given here). Conditions: P. falciparum Dd2 in erythrocytes, SYBR Green DNA, 72 h; at 28.5 µM (top of the series) unless noted. A digest of the protocol: (§1)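 Erythrocytes infected with P. falciparum (0.3% parasitemia, 2.5% hematocrit) incubated with compounds 72 h at 37 C, 5% CO2. Lysis with saponin/Triton buffer containing SYBR Green I, overnight at room temperature in the dark; DNA fluorescence (485/535 nm) normalised to 0.29 uM artemisinin and DMSO.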

Experiment [8] in a line: qHTS for small molecule inhibitors of Yes1 kinase: Counter Assay (AID 686950).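 Further: no kinase present so only ADP-Glo detection of a fixed ADP amount is tested; luminescence from ADP-Glo reporting ADP in a fixed ATP and ADP mixture; 0% = DMSO wells with ATP plus ADP and -100% = ATP-only wells without ADP.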 In short, it runs like this:
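Enzyme-free detection counter-screen: compounds preincubated 20 min in buffer, then 0.08 mM ATP plus 0.02 mM ADP added for 60 min at room temperature; ADP-Glo luminescence. Buffer 50 mM Tris pH 7.5, 10 mM MgCl2, 150 mM NaCl; normalized to ATP+ADP and ATP-only controls.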

Experiment [9] can be described thus: qHTS profiling for inhibitors of Plasmodium falciparum (3D7) proliferation (AID 743322).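 Further: infected erythrocytes exposed to compound for 72 h before lysis; 100% = DMSO vehicle wells and 0% = 0.29 µM artemisinin.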 The conditions noted are these: P. falciparum 3D7 proliferation; at 28.7 µM (top of the series). In short, it runs like this:
as §1

Experiment [10] can be described thus: qHTS profiling for inhibitors of Plasmodium falciparum (DD2) proliferation (AID 743323; call rule not given here). The conditions noted are these: lower = more inhibition; at 28.7 µM (top of the series). In short, it runs like this: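 SYBR Green fluorescence (ex 485, em 535 nm) of lysed cultures gives parasite DNA content; wells normalized to artemisinin (0.29 uM) and DMSO controls. Infected red cells: 0.3% parasitemia, 2.5% hematocrit, 72 h, 37 C.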

Experiment [11] in a line: qHTS profiling for inhibitors of Plasmodium falciparum (HB3) proliferation (AID 743324).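 Further: 100% = DMSO vehicle wells and 0% = artemisinin-treated control wells.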 The conditions noted are these: Plasmodium falciparum HB3 blood-stage proliferation; at 28.7 µM (top of the series). A digest of the protocol: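 P. falciparum HB3 grown in erythrocytes (0.3% parasitemia, 2.5% hematocrit final) with compound for 72 h at 37 C, 5% CO2. Parasite DNA detected by SYBR Green after saponin/triton lysis overnight; normalized to 0.29 uM artemisinin and DMSO.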

The target of experiment [12] is Arylsulfatase A (Homo sapiens) (UniProt P15289). The experiment in a line: qHTS screen for enhancers of Arylsulfatase A (ASA1): LOPAC Validation Assay (AID 720538). Further: 0% is about no effect. Conditions: outcome: dose series up to 57.5 µM. A digest of the protocol: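 Cell-based enhancement test: residual ASA activity in SV40-transformed I179S patient fibroblasts is measured by pNCS turnover (0.5mM final, 14h, room temperature) following 48h compound incubation; higher fluorescence indicates activation.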

Experiment [13] in a line: qHTS for compounds that reverse cellular toxicity of Amyloid beta (A-beta) peptide in yeast: LOPAC Validation Assay (AID 720559).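 Further: plate controls were DMSO for no effect and equimolar ferric chloride plus clioquinol rescue for full effect.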 In short, it runs like this:
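Here, A-beta-toxic yeast grow with test compounds at 30 C for 48 hr before optical density at 600 nm is recorded; data are normalized against DMSO and the FeCl3-clioquinol control.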

A short description of experiment [14]: qHTS for Activators of Parkin Expression: LOPAC Validation Assay (NLuc Reporter) (AID 720572;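 further: 0% = DMSO and 100% = positive control compound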). A digest of the protocol:
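Neuronal cells with a Parkin promoter-driven FLuc/NLuc coincidence reporter were treated 24 h at 37 C in 7-point dose response (LOPAC). NLuc luminescence read after FLuc; signals normalized to DMSO and positive control (100%).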

The nature of experiment [15]: qHTS for Activators of Parkin Expression: LOPAC Validation Assay (FLuc Reporter) (AID 720573;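 further: 0% = DMSO and 100% = positive control compounds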). A digest of the protocol:
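Readout is FLuc luminescence from neuronal reporter cells (Parkin promoter, FLuc plus NLuc) after 24 h compound exposure in dose response. Values normalized to neutral DMSO and positive-control compounds.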

The target of experiment [16] is T1, Hexokinase-4 (Homo sapiens) + Glucokinase regulatory protein (Homo sapiens) (UniProt P35557+Q14397). The experiment in a line: qHTS assay for inhibitors of recombinant human GCK-GKRP interaction: Diaphorase-coupled assay (AID 743205). A digest of the protocol: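 Signal derives from resorufin generated by diaphorase, linked to GCK turnover of glucose (5 mM) and ATP (0.4 mM). Enzyme complex was added after a 20-minute compound preincubation and monitored for 30 minutes.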

The target of experiment [17] is T1, Hexokinase-4 (Homo sapiens) + Glucokinase regulatory protein (Homo sapiens). The experiment in a line: qHTS assay for inhibitors of recombinant human GCK-GKRP interaction: ADP-Glo assay (AID 743206).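 Further: plate controls were DMSO plus enzyme for no effect and no enzyme for full effect.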 In short, it runs like this: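 GST-GCK and FLAG-GKRP (15 nM each in the dispensed mix, with 2 uM S6P) react with 0.4 mM ATP and 5 mM glucose (final) in Hepes pH 7.6 for 60 min at room temperature. ADP is measured by ADP-Glo luminescence.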

Experiment [18] shares this target. The experiment in a line: qHTS assay for inhibitors of recombinant human GCK-GKRP interaction: HTRF assay (AID 743207).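 Further: 0% = DMSO with GCK present and -100% = DMSO wells lacking GCK.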 A digest of the protocol: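 Titration screening format: recombinant GST-GCK and FLAG-GKRP at 5 nM, S6P at 2 uM, labelled anti-tag antibodies, 60 min at RT, dual-wavelength HTRF readout.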
Experiment [19] is described as follows: qHTS profiling of the MIPE4 collection as inhibitors of Plasmodium falciparum (3D7) proliferation (AID 743344; call rule not given here;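 further: scaled between DMSO vehicle wells and 0.29 µM artemisinin as full inhibition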). The conditions noted are these: P. falciparum 3D7 in erythrocytes, SYBR Green DNA fluorescence, 72 h; at 28.5 µM (top of the series) unless noted. In short, it runs like this:
as §1

Structures are written as SMILES. Values joined by “and” are separate entries in the source; they are usually repeats but may differ in a detail not shown here. Equal values may be shown once. Inconclusive results are not listed. Active and inactive are the calls of the source. Unless noted, the call rests on the fitted dose curve; in most records, active means well fitted curve in the direction sought with a large enough effect; inconclusive means small, poorly fitted or top-dose-only effect, or another doubt; inactive means no such curve, though single readings can be large; an effect the other way counts as inactive or inconclusive.

Sequence of Arylsulfatase A (Homo sapiens) (P15289 whole entry, looked up): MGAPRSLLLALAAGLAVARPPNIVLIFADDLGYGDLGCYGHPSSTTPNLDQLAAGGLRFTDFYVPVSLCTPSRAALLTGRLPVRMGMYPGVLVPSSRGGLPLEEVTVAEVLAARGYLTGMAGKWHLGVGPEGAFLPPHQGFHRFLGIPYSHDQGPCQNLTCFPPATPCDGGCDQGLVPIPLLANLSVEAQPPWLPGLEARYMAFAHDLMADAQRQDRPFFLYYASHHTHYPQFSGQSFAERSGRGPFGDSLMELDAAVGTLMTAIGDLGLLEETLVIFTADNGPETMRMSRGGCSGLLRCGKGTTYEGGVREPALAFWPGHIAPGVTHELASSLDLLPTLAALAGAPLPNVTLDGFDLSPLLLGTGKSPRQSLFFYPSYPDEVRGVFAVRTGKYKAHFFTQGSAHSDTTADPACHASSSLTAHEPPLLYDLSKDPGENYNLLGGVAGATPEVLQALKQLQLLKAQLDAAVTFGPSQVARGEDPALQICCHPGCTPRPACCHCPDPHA
T1 sequence (P35557 whole entry, looked up): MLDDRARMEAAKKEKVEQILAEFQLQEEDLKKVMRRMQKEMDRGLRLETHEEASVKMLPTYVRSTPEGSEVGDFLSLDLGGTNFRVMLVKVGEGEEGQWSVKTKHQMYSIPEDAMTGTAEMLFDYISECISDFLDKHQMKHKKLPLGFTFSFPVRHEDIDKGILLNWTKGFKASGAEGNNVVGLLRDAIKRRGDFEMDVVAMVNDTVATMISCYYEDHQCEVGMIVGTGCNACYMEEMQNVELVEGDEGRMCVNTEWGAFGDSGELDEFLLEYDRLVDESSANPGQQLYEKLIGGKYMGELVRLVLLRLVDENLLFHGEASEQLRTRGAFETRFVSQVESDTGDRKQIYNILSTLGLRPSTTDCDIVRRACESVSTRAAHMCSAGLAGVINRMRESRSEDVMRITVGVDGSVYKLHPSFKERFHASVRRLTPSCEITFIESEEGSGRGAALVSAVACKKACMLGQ
T1 sequence (Q14397 whole entry, looked up): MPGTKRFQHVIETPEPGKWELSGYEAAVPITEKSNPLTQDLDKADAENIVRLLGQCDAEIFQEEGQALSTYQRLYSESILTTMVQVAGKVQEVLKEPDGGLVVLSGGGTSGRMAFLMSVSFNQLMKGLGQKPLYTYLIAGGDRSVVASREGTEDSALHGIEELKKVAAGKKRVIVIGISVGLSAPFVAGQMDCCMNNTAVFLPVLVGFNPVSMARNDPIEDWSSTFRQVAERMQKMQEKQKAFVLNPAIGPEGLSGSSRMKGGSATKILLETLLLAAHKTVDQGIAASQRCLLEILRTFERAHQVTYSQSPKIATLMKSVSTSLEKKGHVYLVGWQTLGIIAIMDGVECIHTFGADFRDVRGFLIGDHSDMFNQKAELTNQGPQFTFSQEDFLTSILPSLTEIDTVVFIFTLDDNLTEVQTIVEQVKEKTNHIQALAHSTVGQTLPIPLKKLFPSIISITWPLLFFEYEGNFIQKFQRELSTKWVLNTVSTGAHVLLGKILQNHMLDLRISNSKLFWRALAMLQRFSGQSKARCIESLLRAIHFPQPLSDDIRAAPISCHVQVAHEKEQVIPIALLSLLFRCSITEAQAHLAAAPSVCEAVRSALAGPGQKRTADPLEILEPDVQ

Take `O=C(N[C@H](CO)[C@H](O)c1ccc([N+](=O)[O-])cc1)C(Cl)Cl`: the compound was called inactive in experiment [1]. Besides, the Potency entry in experiment [2] and in [6] was “inactive” throughout. In addition, the max response in [3] is 3.1% (inactive) and 1.36% (inactive); in experiment [4] it was -4.26% (inactive) and -6.91% (inactive); in experiment [5], -6.51% (inactive) and -1.46% (inactive). In [7], the parasite growth remaining, % of DMSO control (lower = more inhibition) turned out to be 100%.
`CNC(=O)c1cc(Oc2ccc(NC(=O)Nc3ccc(Cl)c(C(F)(F)F)c3)cc2)ccn1`: the compound was classed as inactive in experiment [8]. Besides, the max response in experiment [4] is -3.89% (inactive) and 12.7% (inactive) and 20% (inactive). In experiment [9], the remaining parasite growth % (stronger effect = lower value) is 31.5% and 9.84%. The activity, percent of control in experiment [10] was 29.9% and 20%. For the same compound, the remaining proliferation (% of control), lower = more inhibition in [11] was 3.29% and 1.23%. The parasite growth remaining, % of DMSO control (lower = more inhibition) in experiment [7] was 14%.
Consider `NC1(c2ccc(-c3nc4ccn5c(=O)[nH]nc5c4cc3-c3ccccc3)cc2)CCC1`, for which, in experiment [8], the compound was called inactive. For the same compound, the Potency in experiment [4] was 11.8 µM (active). The remaining parasite growth % (stronger effect = lower value) in [9] is 36.9% and -1.39%. Besides, in experiment [10], the activity, percent of control is 14.1% and -0.386%. Further, in experiment [7], the parasite growth remaining, % of DMSO control (lower = more inhibition) was determined as 17.9%.
Turning to `CC(C)NCC(O)c1ccc(NS(C)(=O)=O)cc1` (configuration not stated), the result in experiment [12], in [13], in [14], in experiment [15], in [16] and in experiment [17] was inactive. In addition, in [18], the result was inactive. Moreover, the max response in experiment [4] was -0.473% (inactive) and -8.06% (inactive) and 37.8% (inactive). The same compound showed a parasite growth, % of DMSO control in [19] of 44.4%. In experiment [7], the parasite growth remaining, % of DMSO control (lower = more inhibition) amounted to 94.6%.
As to `Cc1nnc(NS(=O)(=O)c2ccc(N)cc2)s1`, the outcome in experiment [1] was inactive. Moreover, the Potency result in [2] and in experiment [6] was “inactive” throughout. The max response in [3] was 4.88% (inactive); in experiment [4], -4.6% (inactive); in [5] it was 0.46% (inactive). For the same compound, in experiment [19], the parasite growth, % of DMSO control amounted to 22.2%. Moreover, in [7], the parasite growth remaining, % of DMSO control (lower = more inhibition) was 17.6%.
Consider `CCc1cc(C(N)=S)ccn1`, for which, in experiment [1], the call was inactive. The Potency entry in experiment [2] and in [6] was “inactive” each time. Moreover, the max response in experiment [3] was -5.32% (inactive) and -4.73% (inactive); in [4], -11% (inactive); in [5], 6.59% (inactive) and -10.6% (inactive). The compound further returned a parasite growth, % of DMSO control in [19] of 4.85%. The parasite growth remaining, % of DMSO control (lower = more inhibition) in experiment [7] turned out to be 10.5%.
For `Cc1noc(NS(=O)(=O)c2ccc(N)cc2)c1C`, the result in experiment [1] was inactive. The Potency entry in experiment [2] and in [6] was “inactive” each time. Besides, the max response in experiment [3] was -4.33% (inactive) and -0.699% (inactive); in experiment [4], -10.4% (inactive) and -5.26% (inactive); in experiment [5] it was -2.22% (inactive) and 5.06% (inactive). In addition, the parasite growth remaining, % of DMSO control (lower = more inhibition) in experiment [7] stood at 98.9%.
As for `N[C@@H](Cc1ccc(O)c(O)c1)C(=O)O`, the outcome in experiment [12], in [13], in experiment [14], in experiment [15], in experiment [16] and in experiment [17] was inactive. The outcome in [18] was inactive. In addition, the max response in experiment [3] is 13.2% (inactive); in experiment [4] it was 20.2% (inactive); in experiment [5], 4.23% (inactive). In addition, the Potency entry in [6] was “inactive”. Further, the parasite growth, % of DMSO control in experiment [19] was 85.4%. In experiment [7], the parasite growth remaining, % of DMSO control (lower = more inhibition) turned out to be 114%.
For `COc1cc2ncnc(Nc3cccc(Cl)c3)c2cc1OC`, the result in experiment [12], in [13], in experiment [14], in [15], in experiment [16] and in experiment [17] was inactive. Moreover, the outcome in [18] was inactive. Also, in experiment [4], the max response was 13.8% (inactive). This compound came in with a parasite growth, % of DMSO control in [19] of 8.74%. In addition, the parasite growth remaining, % of DMSO control (lower = more inhibition) in experiment [7] worked out at 27%.
Consider `O=C(O)c1cc(=O)[nH]c(=O)[nH]1`, for which the compound was classed as inactive in experiment [1]. Besides, the Potency result in experiment [2] and in [6] was “inactive” throughout. For the same compound, the values for the max response in [3], in [4] and in experiment [5] were 16.2% (inactive), -0.993% (inactive) and -10.9% (inactive), respectively. In experiment [19], this compound gave a parasite growth, % of DMSO control of 101%. Further, in [7], the parasite growth remaining, % of DMSO control (lower = more inhibition) was 144%.

(Values after PubChem BioAssay (NCATS).)
